Compound activity from PubChem BioAssay.
Mtb FBA inh – Mtb FBA enzyme inhibitors, primary screen, biochemical, fluorescence, strain H37Rv. inhibition, % at 1 µM. actives 2.3% (n = 360,000). purified M. tuberculosis FBA, fluorescence read-out. Fructose-bisphosphate aldolase (Mycobacterium tuberculosis (strain ATCC 25618 / H37Rv)), …; in the data active means inhibition above about 27%;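 further: 0% = vehicle and 100% = reference inhibitor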
GDH-TPI inh – GDH-TPI coupling enzyme inhibitors, primary screen, artefact control for M. tuberculosis FBA inhibitor project, biochemical, absorbance, full deck; GDH-TPI coupled enzyme counterscreen, NADH absorbance; actives 1.2% (n = 360,000); AID 588335, 2011; inhibition, % at 4.8 µM; in the data active means inhibition above about 30%;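 further: 0% = DMSO wells and 100% = wells lacking the enzyme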
FadD28 binding – inhibitors of FadD28 bisubstrate probe binding, primary screen, biochemical, fluorescence polarization, single point; AID 588549, 2011; Mycobacterium tuberculosis FadD28 fatty-acid-AMP ligase; actives 0.22% (n = 360,000); inhibition, % at 12.5 µM; in the data active means inhibition above about 8.5%, passing the limit was not always enough
Mtb BioA inh – M. tuberculosis BioA enzyme inhibitors, primary screen, biochemical, plate reader, single point, HTS | inhibition, % at 9.99 µM | purified M. tuberculosis BioA enzyme | 7,8-diaminopelargonic acid synthase BioA (Mycobacterium tuberculosis) | actives 0.096% (n = 360,000); in the data active means inhibition above about 40%
Rv3671c protease – Rv3671c serine protease inhibitors, primary screen, biochemical, fluorescence polarization, M. tuberculosis H37Rv. inhibition, % at 5.96 µM. actives 0.048% (n = 320,000). P9WHR9; in the data active means inhibition above about 38%;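 further: extracellular domain of Rv3671c used as enzyme; 0% = enzyme with DMSO and 100% = no enzyme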
Target sequence (P9WHR9 whole entry, looked up, the tested form may be a part): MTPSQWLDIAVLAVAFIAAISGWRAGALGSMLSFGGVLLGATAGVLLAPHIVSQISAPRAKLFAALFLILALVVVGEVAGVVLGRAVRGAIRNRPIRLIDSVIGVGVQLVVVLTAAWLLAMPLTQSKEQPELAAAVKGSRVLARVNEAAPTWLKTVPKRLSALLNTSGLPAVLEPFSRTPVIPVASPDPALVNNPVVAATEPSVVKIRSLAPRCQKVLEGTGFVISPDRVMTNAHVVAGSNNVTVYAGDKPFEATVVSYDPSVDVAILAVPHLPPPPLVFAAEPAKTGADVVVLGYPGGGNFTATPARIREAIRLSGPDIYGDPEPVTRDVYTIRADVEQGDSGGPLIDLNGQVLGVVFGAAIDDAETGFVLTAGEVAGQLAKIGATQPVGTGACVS
* = called active by the depositor; x = no result given; + = active, no number. In the library only some 3% were active in any assay of this set; here they are far more common.

SMILES | Mtb FBA inh | GDH-TPI inh | FadD28 binding | Mtb BioA inh | Rv3671c protease
O=C(c1ccc2c(c1)OCO2)N1CCCCN2[C@@H](CO)[C@@H](c3ccc(-c4ccccc4)cc3)[C@@H]2C1 | x | x | x | 3 | x
COc1ccc(-c2ccnc3c(C#N)cnn23)cc1 | 171* | 13 | -1 | 2 | 2
O=C(CC1S/C(=N/N=C/c2ccco2)NC1=O)Nc1cccc(Cl)c1Cl (stereo unspecified) | 0 | 42* | -1 | x | -30
Cc1cccc(-n2c(O)c(C=Nc3ccccc3-c3n[nH]c(=S)[nH]c3=O)c3ccccc3c2=O)n1 | 5 | 37* | -2 | x | 11
CCc1cc(=O)oc2c(C)c(OCC(=O)NCCCN3CCOCC3)ccc12 | 19 | 12 | -1 | 3 | -11
O=C(NC1CCCC1)c1cc2nc(-c3ccccc3)cc(-c3ccccc3)n2n1 | 2 | -2 | -4 | -2 | 4
CN1c2ccccc2C(O)=C(C(=S)Nc2ccccc2)S1(=O)=O | -5 | 31* | 2 | -2 | -13
C=CCn1c(N)c(C(=O)OC(C)CC)c2nc3ccccc3nc21 (stereo unspecified) | 167* | 20 | -1 | 0 | x
CCCC(=O)Nc1ccc2c(c1)OC[C@H](C)N(CC1CCCC1)C[C@H](C)[C@H](OC)CN(C)C2=O | x | x | x | -1 | x
Cc1ccc(S(=O)(=O)Nc2ccc3c(c2)C(=O)N([C@H](C)CO)C[C@H](C)[C@@H](CN(C)Cc2ccncc2)OCCCC[C@H](C)O3)cc1 | x | x | x | 1 | x
Cc1ccc(Cn2c(=N)c(C(=O)NCC3CCCO3)cc3c(=O)n4cccc(C)c4nc32)cc1 (stereo unspecified) | + | 3 | -4 | 15 | -4
CCOc1ncccc1C(=O)OC(C)C(=O)Nc1ccc(Cl)cn1 (stereo unspecified) | 3 | 8 | -1 | -3 | x
O=C(CN1C(=O)S/C(=C\c2cc(Cl)c(O)c(Cl)c2)C1=O)Nc1ccccc1 | -3 | 13 | 76* | 0 | -10
COc1ccc(-c2cc(-c3ccccc3)nc3ncnn23)cc1 | + | 25 | -7 | 4 | 4
O=C1c2nc3cc(-c4ccco4)[nH]n3c(=O)c2CN1C1CCCCC1 | 129* | -1 | 0 | 5 | 2
CNc1ccccc1C(=O)OC(C)C(=O)Nc1ccc(Cl)cn1 (stereo unspecified) | 112* | 22 | -3 | 1 | -8
CO[C@H]1CN(C)C(=O)c2cc(NC(=O)c3ccccc3)ccc2OC[C@H](C)N(CC2CC2)C[C@@H]1C | x | x | x | -3 | x
COc1cccc(-c2cnc3c(c2)C(=O)N([C@H](C)CO)C[C@H](C)[C@@H](CN(C)C(=O)CN(C)C)O3)c1 | x | x | x | -1 | x
O=C(NCCCN1CCOCC1)c1cc2c(s1)-c1ccccc1OC2 | + | 35* | -2 | -2 | 0
CCOC(=O)C1CCCN(C(=O)c2cn(CC)c3ccc(S(=O)(=O)N4CCCC4)cc3c2=O)C1 (stereo unspecified) | -2 | 38* | 1 | 1 | 0
CN1C(=O)c2cc(NC(=O)c3ccccc3Cl)ccc2OC[C@@H]2O[C@H](CC(=O)NCC(F)(F)F)CC[C@@H]21 | x | x | x | -2 | x
O=C(CCCC(=O)NCC1CCCO1)NCC1CCCO1 (stereo unspecified) | -1 | -4 | -1 | -1 | -7
CCc1cc(=O)oc2cc(OC(C)=O)cc(OC(C)=O)c12 | + | 23 | 1 | x | 3
O=C(NCC[C@@H]1CC[C@@H](NC(=O)C2CCOCC2)[C@@H](CO)O1)c1ccc(F)cc1 | x | x | x | -3 | x
C[C@H](CO)N1C[C@H](C)[C@H](CN(C)S(=O)(=O)c2cn(C)cn2)Oc2ncc(-c3cccc(F)c3)cc2C1=O | x | x | x | -2 | x
SMILES | Mtb FBA inh | GDH-TPI inh | FadD28 binding | Mtb BioA inh | Rv3671c protease
Cc1ccc(C(=O)O/N=C\c2ccc(N3CCCCC3)c([N+](=O)[O-])c2)cc1 | -1 | 40* | 1 | -1 | 8
C[C@@H]1CN([C@H](C)CO)C(=O)c2cccc(NS(=O)(=O)c3cccs3)c2O[C@@H]1CN(C)Cc1ccc(Oc2ccccc2)cc1 | x | x | x | -2 | x
C[C@H]1CN([C@@H](C)CO)C(=O)c2cc(Br)cnc2O[C@@H]1CN(C)C(=O)Nc1ccc(F)cc1 | x | x | x | 0 | x
Cc1ccc2c(c1)Sc1c(ccc3ccccc13)N2 | 4 | 16 | -1 | -1 | -6
Cc1ccc(S(=O)(=O)N/N=C\c2ccc3c(c2)OCO3)cc1 | 1 | 17 | 2 | 0 | 0
C[C@@H]1CCCCO[C@@H](CN(C)C(=O)Nc2ccccc2)[C@H](C)CN([C@@H](C)CO)C(=O)c2cc(NC(=O)CCC(F)(F)F)ccc2O1 | x | x | x | -1 | x
CCC(=O)Nc1ccc2c(c1)C(=O)N(C)[C@@H]1CC[C@@H](CC(=O)N3CCc4ccccc4C3)O[C@@H]1CO2 | x | x | x | 2 | x
C[C@H]1CCCCO[C@@H](CN(C)Cc2ccccc2)[C@@H](C)CN([C@@H](C)CO)C(=O)c2cc(NS(C)(=O)=O)ccc2O1 | x | x | x | -3 | x
Cc1ccc(-c2nc3c(c(=O)c4ccccc4n3C)c(=O)n2Cc2ccco2)cc1 | 3 | 32* | -2 | -1 | -2
COc1ccc2cc(CN(CC3CCCO3)S(=O)(=O)c3ccccc3Cl)c(=O)[nH]c2c1 (stereo unspecified) | 6 | 32* | -2 | 0 | 2
Cc1nc(=S)c2ccccc2[nH]1 | -5 | 31* | -1 | 1 | 0
Cc1ccc(S(=O)(=O)N2C[C@H](O)COC[C@H]3O[C@@H](CC(=O)N[C@@H]4CCN(Cc5ccccc5)C4)CC[C@@H]32)cc1 | x | x | x | 1 | x
COc1ccc(/C=N/NC(=O)c2cc3c(OC)ccc(OC)c3[nH]2)cc1O | -3 | 43* | 7 | x | 19
COc1ccc(-c2cc3nc(-c4ccccc4)cc(N4CCC5(CC4)OCCO5)n3n2)cc1 | 28* | 14 | -1 | -1 | -27
Cc1noc(C)c1S(=O)(=O)Nc1ccc2c(c1)C(=O)N([C@@H](C)CO)C[C@H](C)[C@H](CN(C)S(=O)(=O)c1cn(C)cn1)OCCCC[C@@H](C)O2 | x | x | x | 0 | x
CN(C)CCCNS(=O)(=O)c1ccc(N2CCC(c3ccc(Cl)cc3)=N2)cc1 | x | x | x | x | 8
CCN(CC)c1ccc(/C=N\NC(N)=O)cc1 | 26 | 48* | -1 | -2 | -2
COc1ccc(S(=O)(=O)Nc2ccc3c(c2)C(=O)N([C@H](C)CO)C[C@H](C)[C@H](CN(C)C(=O)Nc2cccc4ccccc24)OCCCC[C@@H](C)O3)cc1 | x | x | x | -1 | x
O=C(NCc1ccco1)/C(=C\c1ccccc1)NC(=O)c1ccccc1 | 2 | -10 | x | x | -2
